# Compound activity (PubChem)
# PrP 5UTR inh: inhibition of PrP 5' UTR reporter expression. cell-based PrP 5' UTR mRNA reporter, plate reader. inhibition, % (concentration not given with the values). hit rate 0.35% among 340,000; in the data active means inhibition above about 52%; further: 0 = median of the neutral control wells
# RecA splice inh: Mtb RecA intein splicing inhibitors, primary screen, biochemical, fluorescence, HTS; Protein RecA (Mycobacterium tuberculosis (strain ATCC 25618 / H37Rv)), P9WHJ3; cell-free RecA intein splicing; AID 2221, 2009; inhibition, % (no concentration beside the values); hit rate 0.75% among 290,000; in the data active means inhibition above about 30%;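 further: 0% = vehicle wells and 100% = reference inhibitor control wells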
# Rv3671c protease: Rv3671c serine protease inhibitors, primary screen, biochemical, fluorescence polarization, M. tuberculosis H37Rv; P9WHR9; hit rate 0.048% among 320,000; inhibition, % at 5.96 µM; in the data active means inhibition above about 38%;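 further: extracellular domain of Rv3671c used as enzyme; 0% = enzyme with DMSO and 100% = no enzyme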
# Target sequence (P9WHR9 whole entry, looked up, the tested form may be a part): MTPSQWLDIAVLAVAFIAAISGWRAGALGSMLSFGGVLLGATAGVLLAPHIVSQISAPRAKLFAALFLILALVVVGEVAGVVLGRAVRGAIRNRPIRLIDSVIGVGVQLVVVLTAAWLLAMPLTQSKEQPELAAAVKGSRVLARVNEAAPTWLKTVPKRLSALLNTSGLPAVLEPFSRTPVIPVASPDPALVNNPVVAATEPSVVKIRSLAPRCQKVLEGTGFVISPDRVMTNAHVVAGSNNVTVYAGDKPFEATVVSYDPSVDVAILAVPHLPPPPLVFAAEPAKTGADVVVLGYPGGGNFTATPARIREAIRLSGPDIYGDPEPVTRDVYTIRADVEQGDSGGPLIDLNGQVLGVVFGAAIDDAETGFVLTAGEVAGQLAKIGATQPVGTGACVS
# BJeLR viability: MLPCN primary cell-based screen for lethality selective to Ras in HRASV12 cells; hit rate 0.17% among 300,000; BJeLR (HRASV12) viability, CellTiter-Glo ATP luminescence, 48 h; inhibition, % (concentration not given with the values); in the data active means inhibition above about 50%
# FadD28 FP inh: inhibitors of FadD28 bisubstrate probe binding, primary screen, biochemical, fluorescence polarization, single point | Mycobacterium tuberculosis FadD28 fatty-acid-AMP ligase | hit rate 0.22% among 360,000 | inhibition, % at 12.5 µM; in the data active means inhibition above about 8.5%, passing the limit was not always enough
# UGM FP inh: M. tuberculosis UGM enzyme inhibitors, primary screen, biochemical, fluorescence polarization, single point; UDP-galactopyranose mutase (Mycobacterium tuberculosis (strain ATCC 25618 / H37Rv)), …; purified UGM, fluorescence polarization probe displacement; inhibition, % at 10 µM; hit rate 0.06% among 320,000; in the data active means inhibition above about 10%, passing the limit was not always enough
# Active calls of the source: *; . = not tested or not shown; ! = a repeat was not active. Shown are actives, neighbours in structure and some others; about 1.3% of the full set was active somewhere.
SMILES,PrP 5UTR inh,RecA splice inh,Rv3671c protease,BJeLR viability,FadD28 FP inh,UGM FP inh
Cc1ccc(Nc2ccc(N)cc2S(=O)(=O)O)cc1,-36.2,1.7,-2.2,-1.5,84.5*,0.5
CCCNC(=O)C1(C)CCCN(Cc2cc(-c3ccccc3)nn2C)C1 (configuration not stated),.,.,.,.,-5.0,.
Cc1c(C)c2cccnc2c2ncccc12,58.6*,.,-12.6,.,-1.7,-1.3
COc1ccccc1NC(=O)COC(=O)Cn1c(C)csc1=O,.,.,.,.,-1.0,.
Cc1nc2ccc(CN(C)c3ccc(C(=O)N[C@@H](CCC(=O)O)C(=O)O)s3)cc2c(=O)[nH]1,.,-3.8,-3.7,71.9*,.,0.8
CCN(C(=O)COC(=O)c1ccc(O)cc1O)c1c(N)n(Cc2ccccc2)c(=O)[nH]c1=O,-13.3,.,-7.0,.,.,10.2*
COc1cccc(C(=O)N/N=C(/c2ccccc2)c2ccccn2)c1,12.8,0.7,4.9,87.8*,-1.6,7.8
CCOC(=O)C1=C(O)/C(=C/c2cn(CC(=O)NCC3CCCO3)c3ccccc23)SC1=Nc1ccc(C)cc1 (configuration not stated),13.6,.,10.9,.,-2.0,21.9*
Nc1ccc(C(=O)O)c(O)c1,-18.5,0.6,5.9,2.9,15.6*!,-2.6
CCOc1ccc(C(CN2CCOCC2)C(C)=O)cc1OC (configuration not stated),.,.,.,.,-0.5,.
CCOC(=O)C1Nc2ccccc2C2c3ccccc3CC12 (configuration not stated),12.3,18.5,4.3,1.8,-5.6,3.5
O=C1N/C(=N\S(=O)(=O)Cc2ccccc2)S/C1=C/c1cc([N+](=O)[O-])ccc1O,-11.4,2.1,8.0,1.6,15.4*,-4.6
CC(C)Oc1ccc(C(=O)Nc2cccc(S(=O)(=O)N3CCCC3)c2)cc1,-26.1,.,-7.2,.,1.0,1.9
COCCNC(=O)Cn1cc(/C=C2\C(=O)NC(=O)N(c3ccccc3F)C2=O)c2ccccc21,-14.9,-3.6,-10.6,4.7,2.0,14.9*
COC(=O)c1ccc(NC(=S)NC2c3ccccc3CC2O)cc1 (configuration not stated),-34.6,5.9,-3.1,4.7,21.9*,-2.4
NNc1ccc([N+](=O)[O-])c2[nH][nH]c(=O)c12,.,.,.,.,16.0*,.
CC(C)C(C(=O)NCc1ccccc1)N(CC1CCCO1)C(=O)CNS(=O)(=O)c1ccccc1 (configuration not stated),-5.2,-2.0,-2.5,-10.3,-3.9,-1.7
CCC(C)N(CC(=O)Nc1cccc(C)c1C)C(=O)CCl (configuration not stated),-21.5,43.2*,-2.0,35.7,-1.6,-1.1
O=C(NN=C1CCCC1)c1cc(Cl)cc(Cl)c1O,-16.2,9.5,7.1,-2.4,20.1*,0.3
Cc1cccc(NC(=O)Cn2c(=O)oc3ccccc32)n1,-8.9,-1.7,-6.1,0.7,19.7*,-2.2
COc1cccc(NC(=O)Cn2c(=O)oc3cc(S(=O)(=O)N4CCCC4)ccc32)c1,-29.3,-12.0,3.1,-2.1,24.0*,3.0
O=C1CC(c2ccc(O)cc2)Oc2cc(O)cc(O)c21 (configuration not stated),-20.4,0.7,-19.8,-5.7,-4.1,2.6
Cc1cccc(-n2c(C)nc3cc(C(=O)NCCN4CCOCC4)ccc32)c1,.,.,.,.,-0.2,.
O=C(CCl)Nc1cn(-c2ccccc2)nc1-c1ccccc1,-19.5,40.2*,-2.9,1.4,-3.7,-1.4
O=S(=O)(O)c1ccc(O)c2cc(Nc3ccccc3)ccc12,-10.3,.,.,.,59.0*,.
SMILES,PrP 5UTR inh,RecA splice inh,Rv3671c protease,BJeLR viability,FadD28 FP inh,UGM FP inh
COc1cccc(NC(=O)Nc2ccncc2)c1,-12.1,.,-8.1,-0.4,-0.8,2.3
CCCCNCc1cc(OCC)c(OCC)cc1Br,-21.5,-5.9,-2.0,-2.2,-3.7,-0.5
O=c1/c(=C/c2ccccn2)sc2nc3ccccc3n12,-85.3,-0.4,-5.1,1.5,0.2,.
Cc1ccc(-n2cccc2/C=C2\C(=N)N3N=C(C(C)C)SC3=NC2=O)cc1,-42.2,1.1,-12.7,-7.8,-0.8,1.1
O=C(O)c1ccc2c(c1)[C@@H]1C=CC[C@@H]1[C@H](c1ccccn1)N2,-17.7,9.3,28.1,-3.8,19.5*,1.1
COC(=O)[C@@]1(Cc2ccc(OC)cc2)[C@@H]2C(=CC(=O)[C@H]2CC(=O)C(=O)N(C)C)CN1C(=O)c1ccccc1,.,.,3.0,.,.,-0.1
CCOc1cc(/C=C2\CN(CC)C/C(=C\c3ccc(O)c(OCC)c3)C2=O)ccc1O,-12.6,1.3,5.0,56.7*,-0.9,-1.2
COc1ccc(-c2cnc3c(NC(C)=O)cc(-c4ccc(C(=O)N5CCOCC5)cc4)cn23)cc1OC,.,.,.,.,-0.3,.
CCc1nc2ccc(C(=O)N3CCN(S(=O)(=O)CC)CC3)cn2c1N(CCC(C)C)CCN(C)C,.,.,.,.,-2.6,.
CC(=O)NCCNc1nc2cc(-c3cccc(Cl)c3)sc2c(=O)n1C,.,.,.,.,-1.1,.
O=c1oc(-c2ccc(F)cc2)nc2ccsc12,-8.8,26.1,-19.4,11.7,-2.4,-1.6
CCOC(=O)c1c(CCl)nc2ccccc2c1-c1ccccc1,-11.4,41.2*,1.4,2.3,-0.6,-0.7
CC(=O)N1CC2(CC(c3ccccc3C(F)(F)F)=NO2)CN1c1ccc(Cl)cc1 (configuration not stated),.,.,.,.,-3.0,.
CCN(c1ccccc1)S(=O)(=O)c1ccc(Cl)c(NC(=O)COC(=O)c2cc(O)c3ccccc3c2O)c1,.,80.3*,-132.9,3.4,.,-1.3
COc1ccc(N=Nc2nc3ccc(Br)cc3n2C)cc1,-69.4,0.7,7.9,-4.8,0.0,66.4*
CCc1nc2c(OCc3cccc(Cl)c3)cccn2c1N(C)C(=O)C1CC1,.,.,.,.,-5.1,.
NC(=O)C1(Nc2ccc(C(=O)O)cc2)CCCC1,-13.9,.,.,.,-0.5,.
O=C(/C=C/c1ccccc1[N+](=O)[O-])OCC(=O)N1CCN(c2ccccc2)CC1,.,.,.,.,-1.9,.
Cc1cccc(-c2cnc(C(O)c3ccc(F)c(C)c3)[nH]2)c1 (configuration not stated),.,.,.,.,-2.3,.
CCOC(=O)c1cc(C)n(-c2ccc(Cl)cc2)c1C,-32.9,8.9,-1.1,-9.0,-2.4,-1.1
Cc1c(Cl)cccc1NC(=S)/C(=C(\[O-])c1ccc(Cl)s1)[n+]1ccccc1,-4.4,37.2*,-0.7,4.9,-1.3,3.2
COC(COC(N)=O)C1=C(N2CC2)C(=O)C(C)=C(N2CC2)C1=O (configuration not stated),-28.8,.,.,.,-3.2,.
